# Measured values taken from PubChem BioAssay AID1745847 (National Center for Advancing Translational Sciences (NCATS), 2022).
# The whole screen tested about 2,100 compounds, of which about 670 (32%) were called active. Not shown: some 50% with an inconclusive outcome. Some of the results follow. Unmarked numbers belong to inactive results. Calls follow the shape of the dose curve; as a rule, active = well fitted inhibition curve with a large enough effect; inconclusive = small, poorly fitted or top-dose-only effect; inactive = no such curve, though single readings can be large or run the other way.
# Assay: CMV-Luciferase Counterscreen for Inhibitors of ATXN expression; also: nearly all actives have a fitted effect of over 55% in size
# Details: HEK-293 CMV-luciferase reporter, luminescence, 24 h; series mostly up to 57.5 µM
# % is scaled to controls: 0 for no effect and ±100 for the full control effect; potency is read from the fitted curve at half-maximal effect.
Compound,Potency,"activity change, negative = inhibition"
Cc1ccnc(N2C(=O)c3cccc4c([N+](=O)[O-])ccc(c34)C2=O)c1,12.6 µM (active),
COc1ccc(C(=O)c2sc(Nc3ccccc3)nc2N)cc1OC,inactive,
O=C(CSc1n[nH]c(-c2ccccn2)n1)Nc1ccccc1,7.94 µM (active),
C(=NN1CCCCCC1)c1ccc2ccccc2n1,15.8 µM (active),
Cc1cccc2sc(NNC(=O)c3ccc(S(=O)(=O)N4CCCC(C)C4)cc3)nc12 (stereo not given),4.47 µM (active),
CCN1CCN(c2ccc(S(=O)(=O)N3CCCCC3)cc2NC(=O)c2ccc([N+](=O)[O-])s2)CC1,3.16 µM (active),
CCN(CC)CCn1nc2c3c(cccc3c1=O)-c1ccccc1-2,8.91 µM (active),
COc1ccccc1N1C(=O)N(C(C)=O)C2C1Nc1ccccc1N2C (stereo not given),inactive,
CC(C)(C)c1cc(C(=O)NNc2cc(C(F)(F)F)ccc2Cl)n(Cc2ccccc2)n1,inactive,
C=CCOC(=O)C1=C[C@@H](c2ccc3c(c2)OCO3)C[C@@H](OCCCCO)O1,inactive,
CCOC(=O)C(C(C)=O)c1c(Br)c(O)c(O)c2c(C(=O)c3ccc(C)cc3)coc12 (stereo not given),2.51 µM (active),
CC[C@]12c3[nH]c4ccc(Cl)cc4c3CCN1C(=O)[C@@H](CC(=O)NCC13CC4CC(CC(C4)C1)C3)C[C@@H]2C(=O)N1CCN(C(=O)C2CC2)CC1,14.1 µM (active),
CN(C)CCNc1cccc2sc3ccc(O)cc3c(=O)c12,14.1 µM (active),
CNc1ccc(Br)cc(C(=O)/C=C/c2ccc3c(c2)OCO3)c1=O,,-5.4% [at 11.4 µM]
Cc1c(Cl)cccc1NC(=O)N1CCCN(c2nc(-c3ccccc3)ns2)CC1,10 µM (active),
O=C(c1ccco1)N1CCN(c2ccnc3cc(Cl)ccc23)CC1,14.1 µM (active),
CCOc1ccc(NC(=O)Nc2nnc(CC(=O)NCc3ccccc3)s2)cc1,inactive,
COc1ccc(C(CCNC(C)c2ccccc2)c2ccc(F)cc2)cc1 (stereo not given),inactive,
CC1(C)Cc2c(ccc3ccccc23)C2=C(C(=O)N3CCCC3)C(=O)C(=O)N21,inactive,
CCCCSc1nc(C)cc(SCC(=O)N/N=C/c2cccc(OC)c2O)n1,1 µM (active),
CN(C)S(=O)(=O)c1ccc(-c2csc(N/N=C/c3ccco3)n2)cc1,2.51 µM (active),
COc1ccc([C@@]2(C(C)C)ON(c3ccccc3C(F)(F)F)C2=O)cc1,,-27.1% [at 11.4 µM]
O=C(N/N=C/c1cc(Br)cc(Br)c1O)c1ccncc1,3.98 µM (active),
Cc1sc2cc3c(c(C(=O)c4ccccc4)[n+]2c1C)-c1cccc2cccc-3c12,3.16 µM (active),
CN1CCC(N(C)C(=O)c2ccc(Cl)c(S(=O)(=O)N3CCc4ccccc43)c2)CC1,inactive,
